An excerpt weighted towards active compounds, which were near 3.9% of everything screened.
CDK5 inh: CDK5/p35 (human) kinase inhibition; Q00535+Q15078; Recombinant CDK5/p35, ADP-Glo luminescence, 60 min; inhibition, % at 10 µM; hit rate 0.01% among 330,000; AID 488839;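 active = highest replicate inhibition of at least 50% and at least 75% of replicates reaching 50%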;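 also: plate controls were DMSO neutral control for no effect and GW8510 at 10 µM for full effect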
NSD2 inh: blocks human histone methyltransferase NSD2; O96028; NSD2 peptide methylation, AlphaScreen, 120 min; inhibition, % at 12.5 µM; hit rate 0.54% among 310,000; AID 743445; in the data active = inhibition above about 50%
ALR H2O2 inh: blocks human ALR sulfhydryl oxidase activity | purified ALR, DTT oxidation, H2O2 HRP-luminol luminescence | inhibition, % (no concentration beside the values) | hit rate 3.8% among 290,000;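 active = mean replicate inhibition above about 79%, with every replicate also reaching it, limit read from the data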
Glyco luc inh: N-linked glycosylation inhibition; D54 ERlucT glycosylation luciferase reporter, 24 h; percent of 100 nM tunicamycin response; reporter increase, % at 12.5 µM; hit rate 0.23% among 360,000;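 active = mean luciferase reporter signal, scaled so untreated is 0 and the glycosylation-blocking control 100, at or above a set limit in every replicate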;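 also: luciferase carries N-glycosylation sites so blocking glycosylation raises the light; 0% = median of neutral control wells and 100% = median of 100 nM tunicamycin wells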
SUMO Mot1 rescue: inhibitors of SUMOylation pathway: yeast Mot1-301 growth rescue; hit rate 1% among 320,000; S. cerevisiae Mot1-301 growth rescue, ATP luminescence, 38.5C; percent above DMSO median, 100 means doubled; growth rescue, % at 18.8 µM;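 active = every valid replicate shows activation above 250% relative to neutral control wells; inactive = the rest, any valid replicate at or below 250%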;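 also: OY570 slx delta 5 strain wells were the positive control but not used for scaling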
Casp6 inh: blocks human caspase-6 cleavage activity; P55212; purified caspase-6, Z-VEID-R110 cleavage fluorescence; inhibition, % at 12.5 µM; hit rate 0.53% among 350,000; AID 686996;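 active = mean inhibition across replicates at least about 35%, with every replicate also reaching that limit, limit read from the data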;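 also: 0% = median of neutral control wells and 100% = no fluorescence left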
Alpha artifact: counter-screen for NSD2 inhibitors: AlphaScreen artifacts | shares compounds with NSD2 inh | AlphaScreen artifact counterscreen, preloaded methylated H4 peptide | AC35, µM (top dose mostly 10 µM), for the others: at the top dose activity change, negative = signal loss | hit rate 9.4% among 1,500 | AID 1053174; call rule not given here
* hit, by the source's call.

Screening O=C(NCC1CC1)[C@@H]1[C@@H](CO)[C@@H]2Cn3c(cccc3=O)[C@@H]2N1C(=O)CC1CC1 returned Casp6 inh -1.
For C[C@@H]1CCCCO[C@@H](CN(C)Cc2ccncc2)[C@H](C)CN([C@@H](C)CO)C(=O)c2cc(NS(=O)(=O)c3cn(C)cn3)ccc2O1 the results were Casp6 inh -1.
CCCCN(CC)CCNC(=O)CN(C)S(=O)(=O)c1ccc2c(c1)c(=O)n(C)c(=O)n2C was read as CDK5 inh 1, NSD2 inh 61*, ALR H2O2 inh -1, Glyco luc inh 1, SUMO Mot1 rescue 8 and Alpha artifact -4%.
For CCN(CC)S(=O)(=O)c1ccc(-c2cn3cc(Cl)ccc3n2)cc1 the results were CDK5 inh 1, NSD2 inh 77*, ALR H2O2 inh -2, Glyco luc inh 6, SUMO Mot1 rescue 2, Casp6 inh 1 and Alpha artifact 2%.
Screening Cc1ccc(Cn2c(SCC(=O)N3CC(=O)Nc4ccccc43)nc3ccccc3c2=O)cc1 returned CDK5 inh -1, NSD2 inh 60*, ALR H2O2 inh 0, Glyco luc inh -2, SUMO Mot1 rescue 33, Casp6 inh -1 and Alpha artifact -1%.
For COc1ccc(-n2c(SCc3cccnc3)nc3c(c2=O)SCC3)cc1OC the results were CDK5 inh -2, NSD2 inh -3, Glyco luc inh 1 and Casp6 inh -5.
CCOc1ccccc1NC(=O)C1CCCN1C(=O)c1cccs1 (configuration not stated) was read as CDK5 inh -4, NSD2 inh 108*, ALR H2O2 inh -1, Glyco luc inh 3, SUMO Mot1 rescue 83, Casp6 inh -3 and Alpha artifact -6%.
`C#CC1c2ccccc2CCN1CC=C` (configuration not stated) gave Casp6 inh 4.
`O=C(COC(=O)c1ccc([N+](=O)[O-])o1)NC1CCS(=O)(=O)C1` (configuration not stated) gave CDK5 inh -2, NSD2 inh 74*, Glyco luc inh 2, SUMO Mot1 rescue -2, Casp6 inh 49* and Alpha artifact 1%.
COc1ccccc1S(=O)(=O)N1CC[C@@H]2[C@@H](CO)N(C)c3ccc(-c4ccc(F)cc4)cc3[C@@H]21 was read as Casp6 inh 4.
COc1ccc(NC(=O)Nc2ccc3c(c2)C(=O)N([C@H](C)CO)C[C@@H](C)[C@@H](CN(C)C(=O)CCC(F)(F)F)OCCCC[C@H](C)O3)cc1 was read as Casp6 inh 4.
Screening Cn1c(=O)cc2c3c(c(N4CCCCC4)ccc31)C(=O)c1ccccc1-2 returned NSD2 inh 71*, ALR H2O2 inh 18, Glyco luc inh 28*, SUMO Mot1 rescue -20, Casp6 inh -1 and Alpha artifact 7.8µM*.
COc1cccc(NC(=O)C2CCCN2C(=O)Nc2ccc(Cl)cc2)c1 (configuration not stated) was read as NSD2 inh -29.
CN(c1ccccc1)S(=O)(=O)CS(=O)(=O)N(C)c1ccccc1 was read as CDK5 inh 1, NSD2 inh 0, Glyco luc inh -2 and Casp6 inh 0.
Cc1cccc(-c2nnc(SCC(=O)c3ccc(O)cc3O)n2C)c1 was read as CDK5 inh 0, NSD2 inh 96*, ALR H2O2 inh -15, Glyco luc inh 1, SUMO Mot1 rescue -8, Casp6 inh -3 and Alpha artifact -6%.
`CSc1ccccc1NC(=O)CN(C)C(=O)COc1ncnc2ccccc12` gave CDK5 inh 0, NSD2 inh 56*, ALR H2O2 inh 12, Glyco luc inh -1, SUMO Mot1 rescue 12, Casp6 inh 0 and Alpha artifact 1%.
`CC(C)(C)NC(=O)COC(=O)c1ccc2c(c1)C(=O)N(Cc1ccco1)C2=O` gave CDK5 inh 2, NSD2 inh 75*, ALR H2O2 inh -21, Glyco luc inh 1, SUMO Mot1 rescue 9, Casp6 inh 6 and Alpha artifact -1%.
`CCOc1ccc2nc(SCC(=O)NCc3ccco3)sc2c1` gave CDK5 inh -2, NSD2 inh 129*, ALR H2O2 inh -31, Glyco luc inh -1, SUMO Mot1 rescue 2 and Alpha artifact -2%.
For CO[C@H]1O[C@H](CO)[C@@H](OC(=O)Nc2ccccc2)[C@H](OC(=O)Nc2ccc3c(c2)OCO3)[C@@H]1OC(=O)Nc1ccc2c(c1)OCO2 the results were Casp6 inh 3.
COC(=O)N/N=C1/C/C(=N\NC(=O)OC)c2ccccc21 was read as CDK5 inh -7, NSD2 inh 97*, ALR H2O2 inh -24, Glyco luc inh 11, SUMO Mot1 rescue -3, Casp6 inh 91* and Alpha artifact -5%.
For O=C(COC(=O)c1ccc(OC(F)F)cc1)Nc1ccc2c(c1)OCCO2 the results were NSD2 inh 1.
`Cc1cccc(C(=O)NCc2nnc(SCC(=O)Nc3nnc(C)s3)n2C)c1` gave CDK5 inh -7, NSD2 inh 90*, ALR H2O2 inh 3, Glyco luc inh 1, SUMO Mot1 rescue -12, Casp6 inh -2 and Alpha artifact -2%.
Screening COc1nccnc1NS(=O)(=O)c1ccc(NC(=S)NC(=O)c2ccc(F)cc2)cc1 returned CDK5 inh -7, NSD2 inh 3, ALR H2O2 inh 63, Glyco luc inh 0 and SUMO Mot1 rescue 0.
`CC1CCCC(NC(=O)COC(=O)c2c[nH]c(=O)[nH]c2=O)C1C` (configuration not stated) gave CDK5 inh -5, NSD2 inh 78*, ALR H2O2 inh -9, Glyco luc inh 1, SUMO Mot1 rescue 7 and Alpha artifact -6%.
`CCc1ccc(S(=O)(=O)/N=C2\C=C(Nc3cccc(C(=O)O)c3)C(=O)c3ccccc32)cc1` gave CDK5 inh 3, NSD2 inh 132*, ALR H2O2 inh 69, Glyco luc inh 6, SUMO Mot1 rescue 27, Casp6 inh 100* and Alpha artifact 9.3µM*.
C[C@H]1CN([C@@H](C)CO)C(=O)c2cccc(NC(=O)c3cnccn3)c2O[C@H]1CN(C)C(=O)NC1CCCCC1 was read as Casp6 inh -1.
Screening COc1ccccc1C(=O)NNC(=O)Cc1ccccc1 returned CDK5 inh 1, NSD2 inh 55*, ALR H2O2 inh -4, Glyco luc inh -1, SUMO Mot1 rescue 0, Casp6 inh 0 and Alpha artifact 2%.
